# Results as given in PubChem BioAssay (Tox21).
# Where “and” joins values, the source holds several entries; their conditions need not be identical. Identical values can stand only once. Records with an inconclusive call do not appear. Calls of active or inactive are those of the source. The call rests on the fitted dose curve; in most records, active means well fitted inhibition curve with a large enough effect in the repeat runs; inconclusive means weak or mixed curves; inactive means no such curve, though single readings can be large or run the other way.
# Target: Cytochrome P450 1A2 (Homo sapiens) (UniProt P05177)
# Sequence (P05177 whole entry, looked up): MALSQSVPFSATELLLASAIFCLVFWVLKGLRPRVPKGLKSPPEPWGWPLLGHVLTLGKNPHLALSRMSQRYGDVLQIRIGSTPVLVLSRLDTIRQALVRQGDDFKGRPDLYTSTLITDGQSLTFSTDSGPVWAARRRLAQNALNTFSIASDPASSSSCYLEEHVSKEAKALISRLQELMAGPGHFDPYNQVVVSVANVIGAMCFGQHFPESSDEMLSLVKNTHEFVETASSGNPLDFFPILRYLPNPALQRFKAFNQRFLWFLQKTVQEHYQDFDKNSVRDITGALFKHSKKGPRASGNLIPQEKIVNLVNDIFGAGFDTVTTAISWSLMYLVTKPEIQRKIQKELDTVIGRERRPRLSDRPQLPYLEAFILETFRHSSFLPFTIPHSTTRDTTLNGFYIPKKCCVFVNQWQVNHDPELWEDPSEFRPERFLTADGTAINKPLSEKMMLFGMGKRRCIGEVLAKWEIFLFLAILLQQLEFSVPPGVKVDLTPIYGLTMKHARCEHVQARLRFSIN
# Assay: Cytochrome P450 Family 1 Subfamily A Member 2 (CYP1A2) small molecule antagonists: luciferase reporter qHTS assay (AID 1671199); further: nearly all actives have a fitted effect of over 50% in size
# Conditions: P450-Glo CYP1A2 enzyme, luciferin luminescence, 1 h; series mostly up to 53 µM
# Excerpt: National Center for Advancing Translational Sciences [NCATS]
# U.S. Environmental Protection Agency [EPA]
# National Institutes of Environmental Health Sciences [NIEHS]
# National Toxicology Program [NTP]
# U.S. Food and Drug Administration [FDA]
# Cytochrome P450 (CYP) enzymes are membrane-bound hemeproteins that play a key role in metabolism of drugs and xenobiotics. Evaluation of the effect of chemicals on CYP isozymes is useful to minimize the adverse drug reactions and toxicities in drug development process. Tox21 chemicals were tested for their effect on CYP enzyme activities by using P450-Glo (TM) screening systems (Promega Corporation, Madison, WI). These systems provide a luminescent method containing proluciferin substrates and are converted to luciferin products by CYP isozymes. The luciferin products formed are detected with a luciferin detection reagent, and the amount of light produced is proportional to CYP activity. P450-Glo (TM) CYP1A2 screening system (Catalog. No. V9770) was used to detect the compounds that interfere in CYP1A2 activity. The positive control compound used for CYP1A2 assay is furafylline (Sigma-Aldrich, St. Louis, MO).
# Tox21 Assay Protocol Summary:
# Two ul of enzyme-substrate mix was dispensed into medium binding white/solid 1536-well plates (Greiner Bio-One North America Inc., Monroe, NC) using a BioRaptr Flying Reagent Dispenser (FRD, Beckman Coulter, Brea, CA). Compounds dissolved in DMSO and positive control (furafyllline) were transferred to the assay plates at 23 nl using a Pintool station (Wako, San Diego, CA). The assay plates were incubated at room temperature for 10 min. Then 2 ul of NADPH regeneration solution was added to each well of the assay plates using an FRD and incubated at room temperature for 1 h. The reaction was stopped by adding 4 ul of detection reagent using an FRD and after 20 min incubation at room temperature the luminescence signal was measured using a ViewLux plate reader (Perkin Elmer, Shelton, CT). Data were expressed as relative luminescence units.
# Potency means the concentration at half of the fitted maximal effect.
row,Structure (SMILES),Potency
1,C[C@@H]1C[C@H]2[C@@H]3CCC4=CC(=O)C=C[C@]4(C)[C@@]3(Cl)[C@@H](O)C[C@]2(C)[C@@]1(OC(=O)c1ccco1)C(=O)CCl,inactive
2,Cc1onc(-c2c(Cl)cccc2Cl)c1C(=O)N[C@@H]1C(=O)N2[C@@H]1SC(C)(C)[C@@H]2C(=O)O,inactive
3,CN(C)[C@@H]1C(=O)C(C(N)=O)=C(O)[C@@]2(O)C(=O)C3=C(O)c4c(O)ccc(Cl)c4[C@@H](O)[C@H]3C[C@@H]12,inactive
4,O=C1c2c(O)ccc(Nc3ccc(CCO)cc3)c2C(=O)c2c([N+](=O)[O-])ccc(O)c21,31.7 µM (active)
5,Nc1ccc(N)c2ccccc12,2.52 µM (active)
6,C[n+]1cc2c3c(ccc2c2ccc4cc5c(cc4c21)OCO5)OCO3,12 µM (active)
7,NNc1nc(-c2ccc([N+](=O)[O-])cc2)cs1,3.99 µM (active)
8,O=C(Oc1cccc2cccnc12)c1ccccc1,17.4 µM (active)
9,CNc1ccc(O)cc1,63.2 µM (active)
10,Cn1cc(C(=O)[C@@H]2CCc3nc[nH]c3C2)c2ccccc21,17.4 µM (active)
11,O=C(c1ccc(F)cc1)C1CCN(CCn2c(=O)[nH]c3ccccc3c2=O)CC1,inactive
12,Clc1ccc2cc3ccccc3cc2c1,1.59 µM (active)
13,Cc1nc(-c2ccc3c(c2)CCN(CCC2CCC(NC(=O)/C=C/c4ccc(F)cc4)CC2)CC3)no1 (stereo not given),inactive
14,CCCC(=O)OC[C@@H](OC(=O)CCC)[C@@H](OC(=O)CCC)[C@H](Cn1c2nc(=O)[nH]c(=O)c-2nc2cc(C)c(C)cc21)OC(=O)CCC,inactive
15,Nc1c2ccccc2nc2ccccc12,1.25 µM (active) and 2.45 µM (active)
16,NC(=O)N1C(=O)C(C(=O)c2cc(Cl)cs2)c2cc(F)c(Cl)cc21 (stereo not given),17.8 µM (active)
17,c1ccc(CSCc2ccccc2)cc1,31.6 µM (active)
18,N#CC1(c2ccc(F)cc2)CCC(=O)CC1,inactive
19,CCCCCCCCCCn1cc[n+](CCCCCCCCCC)c1C,71.1 µM (active)
20,CCCCC(CC)COP(=O)(O)OCC(CC)CCCC (stereo not given),inactive

row,Structure (SMILES),Potency
1,Nc1c(Cl)cc(Cl)cc1Cl,15.7 µM (active)
2,Nc1ccc2cc(S(=O)(=O)O)cc(O)c2c1N=Nc1ccccc1C(F)(F)F,39.9 µM (active)
3,Cc1ccc2oc(CN(Cc3ccccc3)C(=O)Nc3c(F)cc(F)cc3F)c(-c3ccc(Cl)cc3)c2c1,54.6 µM (active)
4,Nc1cc(C(F)(F)F)ccc1S,12.3 µM (active)
5,CCOc1ccc2nc3cc(N)ccc3c(N)c2c1,0.871 µM (active)
6,c1cc(C(c2ccc(OCC3CO3)cc2)c2ccc(OCC3CO3)cc2)ccc1OCC1CO1 (stereo not given),inactive
7,CSc1ccc2c(c1)C(N1CCN(C)CC1)Cc1ccccc1S2 (stereo not given),inactive
8,CCCCCCCC/C=C\CCCCCCCCOCCO,inactive
9,CCc1cc(SCc2sc(-c3ccc(C(F)(F)F)cc3)nc2CN2CCN(c3ccc(OC)cc3)CC2)ccc1OCC(=O)O,inactive
10,O=Cc1cc(O)ccc1Br,36.1 µM (active)
11,CCCCCCCCCCCC(=O)NCCCN(C)C,35.6 µM (active)
12,CCCCN(CCCC)c1ccc(C(=O)c2ccccc2C(=O)O)c(O)c1,63.9 µM (active)
13,CC(C)CCCCCCCCCCCCCCC(=O)O,inactive
14,CCOc1nc2cccc(C(=O)OC(C)OC(=O)OC3CCCCC3)c2n1Cc1ccc(-c2ccccc2-c2nn[nH]n2)cc1 (stereo not given),inactive
15,O=CC=C(c1ccccc1)c1ccccc1,20.2 µM (active)
16,O=C(Nc1cccc(C(F)(F)F)c1)c1cc(Br)cc(Br)c1O,56.4 µM (active)
17,O=c1[nH]sc2ccccc12,31.7 µM (active)
18,Cc1cc(C2CCCCC2)n(O)c(=O)c1,inactive
19,O=C(Nc1cccc(Cl)c1)OCC#CCCl,1.78 µM (active)
20,Nc1ccc2c3c(cccc13)-c1ccccc1-2,0.128 µM (active)
